The list is not random: actives were taken first. Their share in the collection is about 5.3%.
KDM4E inh: JMJD2E (human) inhibition; B2RXH2; JMJD2E catalytic domain, FDH-coupled NADH fluorescence (FDH is formaldehyde dehydrogenase); Potency, µM (titrated, usually from 57.1 µM), for inactives: at the highest dose activity change, negative = inhibition, usual class: inhibitors; hit rate 1.6% among 230,000; AID 2147; active means well fitted inhibition curve with a large enough effect, not every such curve was filed as active; inconclusive means small, poorly fitted or top-dose-only effect, or another doubt; inactive means no such curve, though single readings can be large or run the other way;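 further: potency means the concentration at half of the fitted maximal effect; 0% = wells with enzyme and -100% = buffer wells without enzyme; nearly all actives have a fitted effect of over 50% in size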
Target sequence (B2RXH2 1-337 limits assumed): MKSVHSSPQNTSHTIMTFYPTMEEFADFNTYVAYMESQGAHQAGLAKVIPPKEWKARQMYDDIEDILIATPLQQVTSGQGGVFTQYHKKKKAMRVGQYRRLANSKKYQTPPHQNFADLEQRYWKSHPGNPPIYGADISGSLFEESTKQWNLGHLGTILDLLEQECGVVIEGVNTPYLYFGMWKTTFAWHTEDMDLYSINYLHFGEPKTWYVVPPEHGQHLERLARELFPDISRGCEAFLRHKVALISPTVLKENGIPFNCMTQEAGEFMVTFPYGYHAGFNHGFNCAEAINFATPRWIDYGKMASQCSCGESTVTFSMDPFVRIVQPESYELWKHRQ
Tau fluor counter: counter-screen for tau fibril formation inhibitors | tau K18 P301L Alexa594 fluorescence, heparin fibrillization | Potency, µM (doses to about 57.7 µM), for inactives: top-dose activity change, negative = decrease | hit rate 0.93% among 280,000 | AID 1463; further: potency means the concentration at half of the fitted maximal effect; nearly all actives have a fitted effect of over 55% in size
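Human K18 P301L tau (15 uM unlabeled plus 0.24 uM Alexa 594-labeled, final) in 100 mM sodium acetate pH 7 was mixed with compound and 20 uM heparin and incubated 6 hr at 37 C.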
Coupling enz: coupling enzyme interference in Giardia aldolase counter-screen; hit rate 0.67% among 290,000; activity change, negative = inhibition, % at 58.2 µM, hits read low; coupling enzyme system counterscreen, AmpLite Red fluorescence; in the data active means activity change below about -30%
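Compounds tested against the coupling enzymes alone at 57.5 uM final; readout was AmpLite Red fluorescence (525/598 nm) after 20 min at RT.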
Sfp inh: inhibitors of Bacillus subtilis Sfp phosphopantetheinyl transferase | Q9F4F7 | Biochemical Sfp PPTase activity, qHTS | Potency, µM, inactives show largest response in the series, negative = inhibition, most hits filed as inhibitors | hit rate 3.5% among 310,000;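 further: the enzyme is Sfp with the accession as filed and its product quenches rhodamine fluorescence; potency means the concentration at half of the fitted maximal effect; 0% = enzyme reaction without inhibitor and -100% = no enzyme wells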
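Reaction rates are the 30-min fluorescence difference (ex 525, em 598 nm) in wells containing 15 nM Sfp, 5 uM rhodamine-CoA and 12.5 uM BHQ-2-YbbR at pH 7.6 with 10 mM MgCl2.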
Tau ThT inhib: tau fibrillization inhibition (ThT binding) | Potency, µM (top dose mostly 57.4 µM), for inactives: at the top dose activity, negative = inhibition, hits mostly inhibitors | recombinant tau K18 P301L, heparin-induced fibrillization, ThT fluorescence | AID 1460 | hit rate 2.1% among 270,000 | P10636; further: potency means the concentration at half of the fitted maximal effect; nearly all actives have a fitted effect of over 55% in size
Target sequence (P10636 561-689 P618L limits assumed): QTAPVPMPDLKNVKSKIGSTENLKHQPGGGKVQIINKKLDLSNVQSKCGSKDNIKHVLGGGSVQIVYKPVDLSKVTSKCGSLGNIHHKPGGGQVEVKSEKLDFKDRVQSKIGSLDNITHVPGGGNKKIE
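Using a mix of unlabeled (15 uM) and Alexa 594-labeled (0.24 uM) tau K18 P301L, heparin-triggered fibrillization over 6 hr at 37 C was scored by ThT fluorescence.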
Tau fibril FP: inhibitors of human tau fibril formation. AID 1468. Potency, µM (doses to about 57.7 µM), without a hit: at the top dose activity, negative = inhibition, hits mostly inhibitors. P10636. K18 P301L tau heparin fibrillization, Alexa594 FP, 6 h. hit rate 0.39% among 280,000; further: potency means the concentration at half of the fitted maximal effect; nearly all actives have a fitted effect of over 55% in size
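Read-out: fluorescence polarization of Alexa 594-labeled tau (0.24 uM), 555 nm excitation, 632 nm emission. Mixtures held 15 uM unlabeled K18 P301L, compound and 20 uM heparin, pH 7 acetate buffer, incubated 6 hr at 37 C.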
* hit, by the source's call; ? = inconclusive; . = no result shown; [ ] = dose if it differs, or a comment. Unless noted, the call rests on the fitted dose curve; in most records, active means well fitted curve in the direction sought with a large enough effect; inconclusive means small, poorly fitted or top-dose-only effect, or another doubt; inactive means no such curve, though single readings can be large; an effect the other way counts as inactive or inconclusive. Unless noted, on the % scale 0 is the no-effect control and ±100 the full control effect.

SMILES	KDM4E inh	Tau fluor counter	Coupling enz	Sfp inh	Tau ThT inhib	Tau fibril FP
CCOC(=O)CNc1ccc2c(c1)OCO2	?	-28%	-38*	20µM*	32µM*	?
COc1ccc(C2/C=C\CN(S(=O)(=O)CC34CCC(CC3=O)C4(C)C)CC(=O)N2Cc2ccc(F)cc2)cc1 (stereo not given)	.	.	0	11%	.	.
O=C(CSC1=NCCS1)Nc1nc2c(s1)CCCC2	-2%	-19%	-1	56µM*	?	-8%
c1ccc(COc2ccc(Nc3ncnc4nc[nH]c34)cc2)cc1	-27%	14µM*[quencher]	1	11%	?	18%
CC(=O)N1CCN(CC(=O)Nc2cc([N+](=O)[O-])ccc2Cl)CC1	-10%	-5%	-1	-1%	-1%	1%
CC(=O)N=c1sc2ccccc2n1C	8%	3%	1	20%	-6%	5%
O=c1cnc2cnc(Nc3ccccc3)nc2n1CCc1ccccc1	.	.	3	6%	.	.
c1ccc(-c2nc(-c3cccc4ccccc34)c(Nc3ccc4ccccc4c3)o2)cc1	-14%	-22%	-2	0%	?	0%
CCCOc1cccc(-c2cc(C(=O)NN)c3ccccc3n2)c1	11µM*	-7%	-4	2%	0%	12%
O=[N+]([O-])c1ccc(Cl)c(/C=N/n2c(-c3ccncc3)n[nH]c2=S)c1	0%	?	-1	56µM*	.	-6%
CN(Cc1cn(-c2ccccc2)nc1-c1ccc2c(c1)OCO2)Cc1nccn1C	1%	-14%	-8	79µM*	-15%	7%
COc1ccc(C2=Nn3c(nnc3-c3ccccc3OC)SC2)c(OC)c1	.	.	2	-21%	.	.
CCOc1ccc(C(=O)c2cn(Cc3ccccc3)c3c(F)cc(F)cc3c2=O)cc1	.	-18%	.	.	-16%	-1%
O=C(Nc1cccc(Cl)c1)Nc1csc([N+](=O)[O-])c1	2%	8.9µM*[quencher]	-3	-11%	16µM*	?
NC(CC(=O)Nc1ccc(Oc2cc(F)c(F)cc2Br)cc1)C(=O)O (stereo not given)	.	.	-1	-13%	.	.
Cc1ccc(-c2ccc(C3C(C#N)=C(N)Oc4n[nH]c(C)c43)o2)cc1 (stereo not given)	?	13µM*[quencher]	-3	50µM*	6.3µM*	-12%
Cc1cccc(NC(=O)CN2C(=O)N/C(=C/c3ccc(C)o3)C2=O)c1	-17%	-12%	-2	11µM*	?	-12%
O=C(O)c1cc(-c2ccc(/C=c3\sc4nc5ccc(Br)cc5n4c3=O)o2)ccc1Cl	.	.	3	56µM*	.	.
COc1ccccc1CNC(=O)CCCCn1c(=O)c2ccccc2n(Cc2ccccc2F)c1=O	.	-7%	.	.	2%	-7%
Cc1ccc(Cl)cc1N(C)C(=O)c1cnc(N2CCOCC2)c2ccccc12	.	-9%	.	.	-6%	1%
CCCC(=O)NC(c1ccc(OC)cc1)c1ccc2cccnc2c1O (stereo not given)	22µM*	-11%	0	1%	-12%	15%
O=C(NCC1CC1)c1ccc(Nc2nc3ccc(Br)cc3[nH]2)cc1	?	13µM*[quencher]	-2	32µM*	?	?
O=C(CNc1ccccc1)N/N=C/c1c[nH]c2ccccc12	0%	10%	-5	4%	13%	0%
CCn1c2ccccc2c2cc(N)ccc21	?	?	-9	-22%	?	16%
Cc1ccc(NC(=O)C(=O)NCCc2sc(-c3ccc(Cl)cc3)nc2C)cc1C	.	-8%	.	.	?	-12%
Cc1cc(C)nc(SC(C(=O)O)c2ccccc2)n1 (stereo not given)	0%	2%	0	11%	4%	-2%

Screening results (PubChem)
